Reference: PubChem BioAssay (EPA / NIEHS)
Records with an inconclusive call do not appear. Calls of active or inactive are those of the source. The calls were made as follows: active = hit-call score of the fitted dose curve at least 0.9, where 1 is the maximum; inconclusive = response in the unintended direction; inactive = score below 0.9.

Experiments:
[1] = target: human CYP1A2, CYP1A2 (gene 1544) (UniProt P05177); assay: NVS_ADME_hCYP1A2: NovaScreen (NVS) CYP450-related Enzyme Activity (ADME) Assay for human CYP1A2 (AID 2283102);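 as to AC50: fluorescence from turnover of a fluorogenic substrate by recombinant insect-cell CYP1A2; potency for inhibition since loss of fluorescence marks reduced CYP1A2 activity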
In short: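 Compounds were tested at 10 uM in duplicate against recombinant CYP1A2 produced in insect cells. Enzyme activity was measured by fluorescence 0.5 h after dosing, with loss of signal versus acetonitrile control. Active compounds were re-tested in concentration series.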

[2] = target: Cytochrome P450 2C19 (Homo sapiens) (UniProt P33261); assay: NVS_ADME_hCYP2C19: NovaScreen (NVS) CYP450-related Enzyme Activity (ADME) Assay for human CYP2C19 (AID 2283113);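 as to AC50: potency for inhibition seen as loss of fluorescent signal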
In short: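 Chemicals first screened in duplicate at 10 uM against recombinant human enzyme produced in insect cells; confirmed actives then run as concentration series. Fluorogenic substrate turnover read by fluorescence after 1 h, normalised to acetonitrile.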

[3] = target: human CYP2C9, CYP2C9 (gene 1559) (UniProt P11712); assay: NVS_ADME_hCYP2C9: NovaScreen (NVS) CYP450-related Enzyme Activity (ADME) Assay for human CYP2C9 (AID 2283108)
In short: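 Cell-free assay of recombinant human CYP2C9 produced in Sf9 cells, with enzyme activity read by fluorescence intensity 0.75 h after compound addition. Loss of signal versus an acetonitrile negative control indicates inhibition. Primary screen used 10 uM in duplicate; actives were retested in concentration series.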

[4] = target: human CYP2D6, CYP2D6 (gene 1565) (UniProt P10635); assay: NVS_ADME_hCYP2D6: NovaScreen (NVS) CYP450-related Enzyme Activity (ADME) Assay for human CYP2D6 (AID 2283107)
In short: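 Compounds were first tested in duplicate at 10 uM against recombinant enzyme produced in insect cells, with substrate turnover measured by fluorescence after 1 hour. Decreased signal, referenced to acetonitrile vehicle, was taken as reduced enzyme activity. Active chemicals went on to concentration-response testing.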

[5] = target: Cytochrome P450 3A4 (Homo sapiens) (UniProt P08684); assay: NVS_ADME_hCYP3A4: NovaScreen (NVS) CYP450-related Enzyme Activity (ADME) Assay for human CYP3A4 (AID 2283110)
In short: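 Cell-free assay using insect-cell-expressed human CYP3A4 with a fluorogenic substrate; fluorescence intensity was read 0.33 hour after dosing. Loss of signal relative to acetonitrile vehicle indicated inhibition. Primary single-concentration screen at 10 uM, in duplicate, then concentration series.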

[6] = target: human Acetylcholinesterase (AChE), ACHE (gene 43) (UniProt P22303); assay: NVS_ENZ_hAChE: NovaScreen (NVS) Enzymatic Assay for human Acetylcholinesterase (AChE) (AID 2283129)
In short: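 Cell-free colorimetric enzyme-activity assay; compounds read 0.33 hour after dosing, loss of signal vs DMSO baseline. Primary screen in duplicate at 25 uM single concentration, with active compounds retested in concentration series.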

[7] = target: human AMP-activated Protein Kinase, alpha 1 (AMPKa1), PRKAA1 (gene 5562) (UniProt Q13131); assay: NVS_ENZ_hAMPKa1: NovaScreen (NVS) Enzymatic Assay for human AMP-activated Protein Kinase, alpha 1 (AMPKa1) (AID 2283130)
In short: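 Recombinant human AMPKα1 activity was measured cell-free by fluorescent substrate conversion with electrophoretic mobility-shift separation, 1 h after dosing. Duplicate single-point screening was at 25 uM; actives (≥30% inhibition) were retested in concentration-response up to 50 uM.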

[8] = target: human CYP4F12, CYP4F12 (gene 66002) (UniProt Q9HCS2); assay: NVS_ADME_hCYP4F12: NovaScreen (NVS) CYP450-related Enzyme Activity (ADME) Assay for human CYP4F12 (AID 2283111)
In short: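 Cell-free fluorescence assay of recombinant human CYP4F12 activity on a specific substrate, read 0.5 h after dosing. Primary screen in duplicate at 10 uM, then concentration series for actives; loss of signal fitted against acetonitrile negative control.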

[9] = target: human Caspase 2 (CASP2), CASP2 (gene 835) (UniProt P42575); assay: NVS_ENZ_hCASP2: NovaScreen (NVS) Enzymatic Assay for human Caspase 2 (CASP2) (AID 2283135)
In short: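 E. coli-expressed enzyme in a cell-free protease assay, fluorescence read 1 h after dosing. Compounds at 25 uM in duplicate, with concentration-response up to 50 uM for hits; loss of signal against DMSO baseline.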

Caspase-1 (Homo sapiens) = Caspase-1 (Homo sapiens) (UniProt P29466); assay: NVS_ENZ_hCASP1: NovaScreen (NVS) Enzymatic Assay for human Caspase 1 (CASP1) (AID 2283132)
Method: NVS_ENZ_hCASP1 is a biochemical, single-readout assay that uses extracted gene-proteins from E. coli in a cell-free assay. Measurements were taken 1 hour after chemical dosing in a 96-well plate.NVS_ENZ_hCASP1 is one of one assay component(s) measured or calculated from the NVS_ENZ_hCASP1 assay. It is designed to make measurements of enzyme activity, a form of enzyme reporter, as detected with fluorescence intensity signals by Fluorescence technology.Data from the assay component NVS_ENZ_hCASP1 was analyzed into 1 assay endpoint. This assay endpoint, NVS_ENZ_hCASP1, was analyzed in the positive analysis fitting direction relative to DMSO as the negative control and baseline of activity. […] Furthermore, this assay endpoint can be referred to as a primary readout, because this assay has produced multiple assay endpoints where this one serves a enzymatic activity function. […]
Binding assays used specific radioligands (tritiated, iodinated) with non-radioactive competitive displacement ligands in agonist or antagonist protocols (as indicated) and various reference compounds and inhibitors to titrate specific binding to receptors and transporters. Most enzyme assays (CYPs, kinases, phosphatases, proteases, HDACs) used recombinant protein and specific substrates (fluorescence mostly, some colorimetric and radioactive) and inhibitors, followed by a biochemical separation of substrate and product. […]

human CYP2C9, CYP2C9 (gene 1559), sequence (P11712 whole entry, looked up): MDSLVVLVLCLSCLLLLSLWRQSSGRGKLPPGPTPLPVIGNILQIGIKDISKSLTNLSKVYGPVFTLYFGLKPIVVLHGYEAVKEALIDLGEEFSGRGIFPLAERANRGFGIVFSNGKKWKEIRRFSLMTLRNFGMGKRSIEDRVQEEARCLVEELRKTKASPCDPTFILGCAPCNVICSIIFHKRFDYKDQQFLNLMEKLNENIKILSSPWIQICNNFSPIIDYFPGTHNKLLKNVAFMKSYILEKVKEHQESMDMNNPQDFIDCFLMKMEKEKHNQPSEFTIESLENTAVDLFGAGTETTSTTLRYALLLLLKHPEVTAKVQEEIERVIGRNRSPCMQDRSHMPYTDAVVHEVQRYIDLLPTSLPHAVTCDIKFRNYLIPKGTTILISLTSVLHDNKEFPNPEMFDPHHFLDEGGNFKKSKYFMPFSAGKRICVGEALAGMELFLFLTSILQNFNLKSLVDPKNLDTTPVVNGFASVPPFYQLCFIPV
human CYP2D6, CYP2D6 (gene 1565), sequence (P10635 whole entry, looked up): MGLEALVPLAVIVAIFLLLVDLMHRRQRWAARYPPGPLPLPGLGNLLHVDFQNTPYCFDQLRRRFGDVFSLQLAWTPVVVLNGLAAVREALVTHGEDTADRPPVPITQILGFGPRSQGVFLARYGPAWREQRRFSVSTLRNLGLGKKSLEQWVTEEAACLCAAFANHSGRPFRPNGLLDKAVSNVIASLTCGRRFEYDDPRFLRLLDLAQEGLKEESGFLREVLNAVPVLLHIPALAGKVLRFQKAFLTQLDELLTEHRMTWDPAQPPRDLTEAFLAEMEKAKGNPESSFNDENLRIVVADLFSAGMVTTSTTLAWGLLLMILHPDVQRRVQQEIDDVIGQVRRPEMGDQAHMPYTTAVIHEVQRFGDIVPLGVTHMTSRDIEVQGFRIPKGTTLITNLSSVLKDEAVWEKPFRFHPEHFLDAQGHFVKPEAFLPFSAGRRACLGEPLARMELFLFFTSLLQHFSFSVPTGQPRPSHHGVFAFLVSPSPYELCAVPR
Cytochrome P450 3A4 (Homo sapiens), sequence (P08684 whole entry, looked up): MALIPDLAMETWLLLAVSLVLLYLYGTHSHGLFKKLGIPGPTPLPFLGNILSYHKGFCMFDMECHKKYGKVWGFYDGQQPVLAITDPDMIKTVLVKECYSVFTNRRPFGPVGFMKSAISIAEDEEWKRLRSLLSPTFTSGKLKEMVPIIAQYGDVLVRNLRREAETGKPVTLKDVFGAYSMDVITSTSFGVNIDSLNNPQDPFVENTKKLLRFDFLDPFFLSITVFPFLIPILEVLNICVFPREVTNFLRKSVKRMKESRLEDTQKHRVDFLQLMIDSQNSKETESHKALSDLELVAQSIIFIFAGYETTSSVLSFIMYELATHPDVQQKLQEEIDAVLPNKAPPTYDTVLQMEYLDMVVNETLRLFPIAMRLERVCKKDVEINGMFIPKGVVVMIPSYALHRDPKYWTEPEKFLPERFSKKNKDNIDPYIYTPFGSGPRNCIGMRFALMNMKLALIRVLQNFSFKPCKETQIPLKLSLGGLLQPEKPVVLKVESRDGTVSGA
human CYP1A2, CYP1A2 (gene 1544), sequence (P05177 whole entry, looked up): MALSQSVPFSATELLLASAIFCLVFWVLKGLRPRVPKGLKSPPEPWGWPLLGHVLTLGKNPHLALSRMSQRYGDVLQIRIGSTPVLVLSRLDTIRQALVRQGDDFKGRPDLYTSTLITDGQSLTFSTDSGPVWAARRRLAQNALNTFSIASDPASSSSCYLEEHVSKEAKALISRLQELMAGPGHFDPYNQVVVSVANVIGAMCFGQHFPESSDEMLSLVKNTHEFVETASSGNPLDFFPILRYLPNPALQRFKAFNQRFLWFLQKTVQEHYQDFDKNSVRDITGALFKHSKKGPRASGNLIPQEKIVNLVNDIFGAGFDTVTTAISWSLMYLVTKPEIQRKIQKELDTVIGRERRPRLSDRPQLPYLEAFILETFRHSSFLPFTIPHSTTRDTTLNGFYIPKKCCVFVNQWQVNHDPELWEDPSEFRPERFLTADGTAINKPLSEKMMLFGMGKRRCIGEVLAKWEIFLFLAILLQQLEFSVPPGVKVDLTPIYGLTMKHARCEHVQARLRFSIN
human Acetylcholinesterase (AChE), ACHE (gene 43), sequence (P22303 whole entry, looked up): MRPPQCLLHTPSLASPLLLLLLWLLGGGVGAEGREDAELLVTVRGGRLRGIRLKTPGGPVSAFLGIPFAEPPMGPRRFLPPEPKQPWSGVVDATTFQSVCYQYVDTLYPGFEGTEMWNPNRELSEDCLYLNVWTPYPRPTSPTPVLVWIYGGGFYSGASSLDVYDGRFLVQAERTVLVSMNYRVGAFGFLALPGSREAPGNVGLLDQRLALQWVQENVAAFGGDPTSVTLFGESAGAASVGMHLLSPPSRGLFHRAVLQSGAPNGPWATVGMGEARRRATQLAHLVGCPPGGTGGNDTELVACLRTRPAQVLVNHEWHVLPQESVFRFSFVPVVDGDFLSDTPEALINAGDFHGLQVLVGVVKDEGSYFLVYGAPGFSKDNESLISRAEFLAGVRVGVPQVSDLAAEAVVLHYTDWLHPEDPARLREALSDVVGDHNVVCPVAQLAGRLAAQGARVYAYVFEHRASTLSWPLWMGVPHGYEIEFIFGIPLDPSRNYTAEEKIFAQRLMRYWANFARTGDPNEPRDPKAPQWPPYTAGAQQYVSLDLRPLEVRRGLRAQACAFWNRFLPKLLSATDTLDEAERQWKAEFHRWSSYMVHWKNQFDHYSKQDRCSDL
human Caspase 2 (CASP2), CASP2 (gene 835), sequence (P42575 whole entry, looked up): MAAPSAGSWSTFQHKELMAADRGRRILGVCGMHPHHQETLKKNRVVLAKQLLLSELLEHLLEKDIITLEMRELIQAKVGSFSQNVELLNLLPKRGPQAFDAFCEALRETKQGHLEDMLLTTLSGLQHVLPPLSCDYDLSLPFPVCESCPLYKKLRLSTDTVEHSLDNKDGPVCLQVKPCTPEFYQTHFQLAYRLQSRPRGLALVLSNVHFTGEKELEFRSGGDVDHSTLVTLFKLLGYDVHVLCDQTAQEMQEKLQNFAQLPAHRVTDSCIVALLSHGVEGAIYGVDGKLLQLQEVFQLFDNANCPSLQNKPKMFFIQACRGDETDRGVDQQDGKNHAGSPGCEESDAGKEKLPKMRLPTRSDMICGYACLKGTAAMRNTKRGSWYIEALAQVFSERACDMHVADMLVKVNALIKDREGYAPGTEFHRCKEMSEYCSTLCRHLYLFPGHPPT
human CYP4F12, CYP4F12 (gene 66002), sequence (Q9HCS2 whole entry, looked up): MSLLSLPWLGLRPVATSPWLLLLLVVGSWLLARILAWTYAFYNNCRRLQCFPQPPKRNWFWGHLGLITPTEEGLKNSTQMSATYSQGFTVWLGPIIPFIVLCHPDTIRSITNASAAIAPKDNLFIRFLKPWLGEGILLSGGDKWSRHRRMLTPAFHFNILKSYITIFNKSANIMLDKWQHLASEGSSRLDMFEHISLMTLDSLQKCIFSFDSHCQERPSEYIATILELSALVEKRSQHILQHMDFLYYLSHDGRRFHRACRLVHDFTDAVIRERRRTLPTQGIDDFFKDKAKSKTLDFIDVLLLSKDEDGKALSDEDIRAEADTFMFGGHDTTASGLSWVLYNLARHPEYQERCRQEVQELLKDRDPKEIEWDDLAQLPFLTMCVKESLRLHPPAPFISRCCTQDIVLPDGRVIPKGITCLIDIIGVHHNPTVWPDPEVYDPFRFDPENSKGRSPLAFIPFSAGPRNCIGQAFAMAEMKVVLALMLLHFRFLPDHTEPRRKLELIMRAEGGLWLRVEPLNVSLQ
Caspase-1 (Homo sapiens), sequence (P29466 whole entry, looked up): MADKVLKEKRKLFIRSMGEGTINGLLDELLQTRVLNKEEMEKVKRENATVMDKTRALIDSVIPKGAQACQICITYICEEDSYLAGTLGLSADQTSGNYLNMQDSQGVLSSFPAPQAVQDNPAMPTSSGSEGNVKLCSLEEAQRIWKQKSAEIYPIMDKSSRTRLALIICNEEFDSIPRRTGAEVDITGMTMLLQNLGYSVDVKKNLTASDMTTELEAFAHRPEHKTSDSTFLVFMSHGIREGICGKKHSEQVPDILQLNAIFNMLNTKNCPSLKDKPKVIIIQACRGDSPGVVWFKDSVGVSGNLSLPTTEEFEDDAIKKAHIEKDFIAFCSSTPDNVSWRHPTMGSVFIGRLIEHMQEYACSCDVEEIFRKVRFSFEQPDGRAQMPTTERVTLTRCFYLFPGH
human AMP-activated Protein Kinase, alpha 1 (AMPKa1), PRKAA1 (gene 5562), sequence (Q13131 whole entry, looked up): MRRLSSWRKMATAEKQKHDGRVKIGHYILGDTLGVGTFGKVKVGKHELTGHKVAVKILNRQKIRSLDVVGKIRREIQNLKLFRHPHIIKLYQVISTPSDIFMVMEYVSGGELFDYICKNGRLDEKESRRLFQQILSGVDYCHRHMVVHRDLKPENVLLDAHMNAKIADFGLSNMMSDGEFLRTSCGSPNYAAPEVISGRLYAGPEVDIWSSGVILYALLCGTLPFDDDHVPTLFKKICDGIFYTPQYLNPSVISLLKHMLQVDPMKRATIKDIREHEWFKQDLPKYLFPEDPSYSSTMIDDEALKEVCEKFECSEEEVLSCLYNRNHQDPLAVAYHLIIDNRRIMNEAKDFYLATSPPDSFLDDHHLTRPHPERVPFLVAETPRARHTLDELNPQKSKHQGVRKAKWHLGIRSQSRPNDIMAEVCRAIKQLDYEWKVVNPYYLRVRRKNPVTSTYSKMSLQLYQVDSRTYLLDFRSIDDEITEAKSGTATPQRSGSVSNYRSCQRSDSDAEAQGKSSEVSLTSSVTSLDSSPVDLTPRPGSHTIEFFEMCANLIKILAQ

For `Nc1ccc(Cl)cc1N`, the AC50 [1] was 7.31 µM (active) and the outcome [2] was “inactive”.

In the case of `CCCCOC(=O)c1ccccc1C(=O)OCc1ccccc1`, the AC50 [1] is reported as 6.71 µM (active) and the AC50 [2] is reported as 2.72 µM (active).

In the case of `CC(C)(O)c1cnn2c(-c3ccc(F)c(-c4c(F)cccc4C#N)c3)cnc2n1`, the AC50 [3] is reported as 2.24 µM (active).

With `O=[N+]([O-])C(Br)(CO)CO` the AC50 [1] was 3.15 µM (active), the outcome [4] was “inactive” and the AC50 [3] was 3.26 µM (active). For the same molecule, the outcome [5] was “inactive”, the AC50 [2] was 1.93 µM (active) and the AC50 [6] was 29.5 µM (active).

In the case of `Nc1ccc(Oc2ccc(N)cc2)cc1`, the outcome [4] is reported as “inactive”, the AC50 [5] is reported as 7.04 µM (active) and the outcome [2] is reported as “inactive”.

With `Oc1ccc2ccc3cccc4ccc1c2c34` the AC50 [1] was 0.275 µM (active), the AC50 [3] was 2.53 µM (active) and the AC50 [5] was 6.74 µM (active). For the same molecule, the AC50 [6] was 7.92 µM (active) and the AC50 [7] was 6.02 µM (active).

`Cc1cccc(N)c1N` was tested, and the AC50 [1] was 6.94 µM (active).

`Nc1ccc(N=Nc2ccccc2)cc1` was tested, and the outcome [1] was “inactive”, the outcome [4] was “inactive” and the AC50 [3] was 7.26 µM (active). For the same molecule, the outcome [8] was “inactive” and the AC50 [2] was 6.47 µM (active).

`O=C(N[C@H](c1ccccc1)[C@@H]1CN2CCC1CC2)c1c(Cl)ccc(C(F)(F)F)c1Cl` was tested, and the AC50 [4] was 3.5 µM (active) and the outcome [5] was “inactive”.

`CCCCCCCCn1sccc1=O` was tested, and the AC50 [1] was 5.97 µM (active), the AC50 [4] was 7.91 µM (active) and the AC50 [3] was 7.51 µM (active). For the same molecule, the AC50 [5] was 8.75 µM (active) and the AC50 [2] was 6.04 µM (active).

`COP(=S)(OC)SCN1C(=O)c2ccccc2C1=O` was tested, and the AC50 [1] was 3.71 µM (active), the AC50 [4] was 6.97 µM (active) and the AC50 [3] was 4.74 µM (active). The AC50 [2] was 0.593 µM (active).

For `c1ccc2c(c1)-c1cccc3cccc-2c13`, the AC50 [1] was 7.21 µM (active).

For `Cc1cc(N=Nc2ccccc2C)ccc1N`, the AC50 [1] was 0.858 µM (active), the AC50 [3] was 4.5 µM (active) and the AC50 [2] was 2.69 µM (active).

For `CCOc1cccc(C2(N3CCN(c4ccccc4)CC3)CCC(C)CC2)c1` (stereo unspecified), the outcome [1] was “inactive” and the AC50 [8] was 4.36 µM (active).

In the case of `CN(C)C(=O)Nc1ccc(Cl)cc1`, the AC50 [1] is reported as 6.62 µM (active).

In the case of `[Cl-].[Cl-].[Hg+2]`, the AC50 [1] is reported as 0.998 µM (active), the AC50 [4] is reported as 3.44 µM (active) and the AC50 [3] is reported as 3.68 µM (active). For the same molecule, the AC50 [5] was 0.975 µM (active), the AC50 [2] was 0.812 µM (active) and the outcome [9] was “inactive”.

For `CCOC(=O)[C@]1(c2ccccc2)Oc2ccccc2[C@@H]1N`, the AC50 [1] was 5.07 µM (active), the AC50 [4] was 1.3 µM (active) and the AC50 [3] was 5.79 µM (active). For the same molecule, the AC50 [5] was 6.56 µM (active), the AC50 [2] was 2.09 µM (active) and the AC50 [6] was 24.3 µM (active).

`CC(C)COC(=O)c1ccccc1C(=O)OCC(C)C` was tested, and the AC50 [1] was 7.52 µM (active).

For `CC(C)(C)C(O)(CCc1ccc(Cl)cc1)Cn1cncn1` (stereo unspecified), the outcome [1] was “inactive”, the AC50 [3] was 6 µM (active) and the AC50 [5] was 5.27 µM (active). For the same molecule, the AC50 [2] was 0.698 µM (active).

`O=C(Nc1ccccc1)c1ccccc1I` was tested, and the outcome [1] was “inactive”, the outcome [5] was “inactive” and the AC50 [2] was 4.95 µM (active).

With `N#CC(Br)(Br)C(N)=O` the outcome [1] was “inactive” and the outcome [5] was “inactive”.

`CO[C@@H]1[C@H](OC(=O)NC(=O)CCl)CC[C@]2(CO2)[C@H]1[C@@]1(C)O[C@@H]1CC=C(C)C` was tested, and the AC50 [5] was 2.38 µM (active).

For `OCCOCCO`, the outcome [5] was “inactive”.

For `CN(C)[C@@H]1C(=O)C(C(N)=O)=C(O)[C@@]2(O)C(=O)C3=C(O)c4c(O)cccc4[C@@](C)(O)[C@H]3C[C@@H]12`, the outcome (Caspase-1 (Homo sapiens)) was “inactive”.

In the case of `Cc1ccc(N=C=O)cc1N=C=O`, the AC50 (Caspase-1 (Homo sapiens)) is reported as 25 µM (active) and the outcome [9] is reported as “inactive”.

In the case of `CCCCCCCCOC(=O)c1ccc(C(=O)OCCCCCCCC)c(C(=O)OCCCCCCCC)c1`, the outcome [9] is reported as “inactive”.
